Assay outcomes deposited in PubChem BioAssay by National Center for Advancing Translational Sciences (NCATS).
ALDH1A1 inh: inhibitors of human aldehyde dehydrogenase 1A1; P00352; Purified ALDH1A1, NADH fluorescence, propionaldehyde substrate; Potency, µM (doses to about 75.3 µM), for inactives: at the highest dose activity, negative = inhibition, actives largely listed as inhibitors; 7.3% of 220,000 active; AID 1030;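 also: potency is read from the fitted curve at half-maximal effect; plate controls were no enzyme wells and a reference inhibitor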
HPGD block: blocks human HPGD enzyme activity | P15428 | purified HPGD, NADH fluorescence kinetic, PGE2 substrate | Potency, µM, inactives show top-dose activity change, negative = inhibition, most hits filed as inhibitors | 4.3% of 150,000 active; also: potency is read from the fitted curve at half-maximal effect
Target sequence (P15428 whole entry, looked up): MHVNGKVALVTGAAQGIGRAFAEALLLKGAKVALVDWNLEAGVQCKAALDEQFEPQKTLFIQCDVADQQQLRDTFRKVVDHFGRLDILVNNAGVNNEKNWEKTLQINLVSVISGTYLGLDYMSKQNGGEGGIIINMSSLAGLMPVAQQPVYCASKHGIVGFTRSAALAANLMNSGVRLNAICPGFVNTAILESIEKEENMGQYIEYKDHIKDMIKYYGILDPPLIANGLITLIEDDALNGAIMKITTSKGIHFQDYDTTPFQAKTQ
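20 nM HPGD preincubated 15 min at room temperature with compound in 50 mM Tris-HCl pH 8, 0.01% Tween 20. Started with 1 mM NAD+ and 30 uM prostaglandin E2; NADH fluorescence (360/450 nm) read 5 times over 30-s intervals, last minus first.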
IMPase inh: IMPase inhibition in cells; P97697; CHO-M1 cells, IP1 accumulation, HTRF TR-FRET ratio; inhibition (IP1 accumulation), % at 46.1 µM; 120,000 tested, under 10 active; active = well fitted curve in the direction sought with a large enough effect in the signal ratio, not every such curve was filed as active; inconclusive = small, poorly fitted or top-dose-only effect, or a change in a side signal; inactive = no such curve, though single readings can be large or run the other way; the % refers to the signal ratio;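 also: cells stimulated with carbachol in lithium chloride buffer; plate controls were DMSO basal wells for no effect and reference inhibitor wells for full effect; higher means more IMPase inhibition seen as more IP1 and lower FRET ratio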
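Seeded CHO-M1 cells were dosed with compound at up to 46 uM, stimulated with carbachol for 30 min, then lysed in IP-One detection reagents. Higher IP1 lowers the TR-FRET signal.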
Numbers without * were called inactive; ? = inconclusive; . = not tested or not shown; ! = a repeat was not active; [ ] = remark or other dose. Compounds with a hit are over-represented: about 9% of the library has one in this group of screens. Unless noted, calls follow the shape of the dose curve; as a rule, active = well fitted inhibition curve with a large enough effect (not every such curve was filed as active); inconclusive = small, poorly fitted or top-dose-only effect, or another doubt; inactive = no such curve, though single readings can be large or run the other way. Unless noted, % is scaled to controls: 0 for no effect and ±100 for the full control effect.

SMILES	ALDH1A1 inh	HPGD block	IMPase inh
Cc1ccc(NC(=O)CSc2nnc([C@@H](N)Cc3c[nH]c4ccccc34)o2)c(C)c1	25µM*	?	11
CN1C(=O)C(=Cc2ccccc2OCc2ccccc2Cl)C(=O)N(C)C1=O	2.8µM*	16µM*	6
O=C1NC(=O)N(Cc2ccco2)C(=O)/C1=C/c1ccc(-c2cccc([N+](=O)[O-])c2)o1	7.1µM*	5µM*	.
Nc1nc(N)c(N=Nc2ccc([As](=O)(O)O)c(O)c2)c(N)n1	9%[13.5 µM]	-3%	.
Nc1ccc([N+](=O)[O-])cc1[N+](=O)[O-]	-10%	-2%	.
O=[N+]([O-])c1cc([N+](=O)[O-])c2ccccc2c1	-6%	-10%	.
NC(N)=Nc1ccc2[nH]c3c(c2c1)C[C@@]1(O)[C@H]2Cc4ccc(O)c5c4[C@@]1(CCN2CC1CC1)[C@H]3O5	1.6µM*	3.2µM*	.
CC(C)C[C@H](NC(=O)[C@H](Cc1ccccc1)NC(=O)CNC(=O)CNC(=O)[C@@H](N)Cc1ccc(O)cc1)C(=O)N[C@@H](CCCN=C(N)N)C(=O)N[C@@H](CCCCN)C(=O)N[C@@H](Cc1ccc(O)cc1)C(=O)N1CCC[C@H]1C(=O)N[C@@H](CCCCN)C(=O)O	-6%	.	.
CN(C)CCC(C#N)(c1ccccc1)c1ccccc1	-9%[13.5 µM]	-8%	.
CC(=NCc1cccnc1)c1c(O)n(-c2ccccc2)c(=O)[nH]c1=O	-2%	-3%	-2
C=CC(=O)OCC(C)C	16%	-9%	.
CC1CC(Cl)CCC1C(=O)OC(C)(C)C (stereo not given)	13%	-4%	.
O=C(c1ccccc1F)c1cn(Cc2ccccc2)c2ccccc12	-13%	0%	12
CC1(C)CCC(C)(C)c2c1ccc(O)c2Cc1c(O)ccc2c1C(C)(C)CCC2(C)C	-8%[13.5 µM]	-10%	.
NC(=O)CI	28µM*	?	0
O=[As](O)(O)c1ccc(N=Nc2ccc([As](=O)(O)O)cc2)cc1	-4%[13.5 µM]	-5%	.
NC(Cc1cc(O)c(O)cc1O)C(=O)O (stereo not given)	11µM*	4.5µM*	.
c1ccc2sc(C3(N4CCCC4)CCCCC3)cc2c1	4%	.	.
O=[N+]([O-])c1ccc(N2CCNCC2)cc1NCc1ccco1	28µM*	-19%	.
CNC[C@H](O)c1ccc(OC(=O)C(C)(C)C)c(OC(=O)C(C)(C)C)c1	26%[20.9 µM]	4%	0[20.6 µM]
C[C@H](NC(=O)[C@@H](N)Cc1ccc(O)cc1)C(=O)N[C@@H](Cc1ccccc1)C(=O)NCC(=O)N[C@@H](Cc1ccc(O)cc1)C(=O)N1CCC[C@H]1C(=O)N[C@@H](CO)C(N)=O	-8%	.	.
Cc1ccc(/C=C2/C(=O)NC(=O)N(CCc3ccc(F)cc3)C2=O)o1	5.6µM*	3.5µM*	2
Cc1ccccc1NC1=NCC(C)S1 (stereo not given)	2%	?	10
CC(C)[C@@H](Br)C(=O)NCC(=O)O	-1%[13.5 µM]	-3%	.
O[C@H]1CCCC[C@H]1N1CCC(c2ccccc2)CC1	-8%	-7%	3
SMILES	ALDH1A1 inh	HPGD block	IMPase inh
CN1CCN(Cc2cc(C(C)(C)C)c(O)c(C(C)(C)C)c2)CC1	22µM*	6%	9
Cc1ccc(C2(c3ccc(C)c(O)c3C)CCN(C)CC2)c(C)c1O	-2%[13.5 µM]	-8%	.
CC1=C(O)C(=O)C=C2C1=CC=C1[C@]2(C)CC[C@@]2(C)C3C[C@](C)(C(=O)O)CC[C@@]3(C)CC[C@@]12C (stereo not given in full)	-6%	2µM*	.
Cc1ccc(OCC(=O)N2CCN(Cc3ccc4c(c3)OCO4)CC2)cc1	25µM*	.	.
COc1cc(C(C#N)N2CCCCC2)ccc1O (stereo not given)	?	-14%	?
O=C(O)c1cc2ccccc2oc1=O	3%	-6%	6
COc1ccc(-n2c(O)c(/C=C/C=Nc3ccccc3)c(=O)[nH]c2=O)cc1	-7%	-27%	.
CCCCCCCCC(=O)NCc1ccc(O)c(OC)c1	-3%	-5%	3
COc1cc2c3cc1Oc1cc(ccc1O)C[C@@H]1c4c(cc(OC)c(O)c4Oc4cccc(c4)C[C@H]3N(C)CC2)CC[N+]1(C)C	-1%[20.9 µM]	-4%	-1[20.6 µM]
CCC(C)=O	?	-13%	.
N#CSCSC#N	0.11µM*	6.3µM*	.
ClC=C(Cl)Cl	21%	0%	.
